In all, about 69,000 compounds went through this assay and about 8,600 (12%) showed an effect of 50% or more. This is one part of a sample in which strong results are shown more often than they occur.
System: Plasmodium berghei
Test: Screen against P. berghei liver stage (PbLuc), transformed with Luciferase, at 10uM
Type: functional, HepG2
Conditions: tested at 10 uM

| Structure (SMILES) | INHIBITION |
| --- | --- |
| CC(C)[C@H]1COC(=O)N1CC(=O)N1CCCN(C(=O)c2ccoc2)CC1 | 52.1% |
| CCS(=O)(=O)CCNCc1cc(O)c2cc(C)cc(C)c2n1 | 45.8% |
| Cc1nnc(CN(C)C2CCN(Cc3nnc(C4CCC4)o3)C2)n1C (centres undefined) | 40.9% |
| Cc1c(F)cccc1S(=O)(=O)NCCN | 4.3% |
| O=C(COCC1CC1)Nc1ncccc1I | -2.98% |
| COCC1COCCC12CCN(C(=O)CC1Cc3ccccc3C1)CC2 (centres undefined) | 23.6% |
| CCC(=O)N1CCN(S(=O)(=O)c2cccc(F)c2)[C@H]2CS(=O)(=O)C[C@H]21 | 32.2% |
| CN1CCN(C(=O)c2cc3sccc3n2Cc2ccccc2)CC1 | 11.7% |
| COc1ccc2c(c1)CCCN(C(=O)NCC1CCCO1)C2 (centres undefined) | 37.4% |
| C=Cn1ncc(CN2C[C@@H]3CCCN3C[C@@H]2Cc2ccccc2)c1C | 50% |
| CC(=O)N1CC(=O)N(c2ccccc2)CC12CCN(Cc1ccoc1)C2 (centres undefined) | 38.3% |
| Cc1cn2c(n1)C(CNCc1ccc(C)s1)CCC2 (centres undefined) | 51.1% |
| COCCc1noc(CN2CCCC2c2noc(C3CC3)n2)n1 (centres undefined) | -14.1% |
| Cc1nc(CN2CCOC(Cn3cccn3)C2)nc2ccccc12 (centres undefined) | -31.8% |
| c1cc(CNCC2CNc3ccnn3C2)cc(Cn2cccn2)c1 (centres undefined) | 50.5% |
| CSCc1cc(F)ccc1CNC(=O)N1CCC(CO)CC1 | 56.6% |
| CCn1ccnc1CN1CCCN(C(=O)c2scnc2C)CC1 | 13.64% |
| Cc1nn(C)c2sc(C(=O)N3CCCC(n4ccnc4C)C3)cc12 (centres undefined) | 28.4% |
| CS(=O)(=O)NCc1ncn2c1CN(CCN1CCCC1)CCC2 | 31.1% |
| CCn1ncc2c1CCCC2NCc1ccc(OC)c(F)c1 (centres undefined) | 21.5% |
| CCS(=O)(=O)N1CC[C@H]2[C@H]1CC(=O)N2Cc1csc(C)n1 | -10.3% |
| CC(C)S(=O)(=O)N1CCN(C(=O)c2cnn(C)c2Cl)CC1 | 19.845% |
| Cc1nc[nH]c1-c1nccn1-c1ccc(C(N)=O)c(N2CCCC2)c1 | 50.5% |
| CCn1cc(S(=O)(=O)NCC(c2ccccc2)N2CCOCC2)c(C)n1 (centres undefined) | 8.335% |
| CC(C)C(=O)N1CCN(CCOc2cccc(C#N)c2)CC1 | 39.2% |
| Cc1cc(Br)oc1C(=O)N1CCCN(CC(N)=O)CC1 | 30.3% |

| Structure (SMILES) | INHIBITION |
| --- | --- |
| Cn1nccc1C(=O)NCCN1CCC(O)(c2ccc(F)cc2)CC1 | 14.65% |
| COc1ncc(C2(O)CCN(Cc3cccs3)CC2)c(OC)n1 | 8.48% |
| O=C(C1COc2ccccc2O1)N1Cc2cnn(CCO)c2C1 (centres undefined) | 13.7% |
| COc1ccc2c(c1)OCC(Cc1ccnc(N)n1)C2 (centres undefined) | 11% |
| COC(=O)CC(c1ccc(OC)c(O)c1)c1oc(C)cc(=O)c1O (centres undefined) | 3.31% |
| O=C(CC1CC1)NC[C@]12COC[C@H]1CN(c1ncc(F)cn1)C2 | 1.48% |
| CC(C)(C)C(=O)Nc1cnn(-c2ccccc2S(C)(=O)=O)c1 | -0.125% |
| CC(NCCn1cccn1)c1ccccc1F (centres undefined) | 27.9% |
| Cn1ncc2c(N[C@H]3CCCC[C@@H]3O)nc(C(C)(C)C)nc21 | 50.1% |
| Cc1nc(C)n(CC2CCCN2CCOc2ccc(F)cc2)n1 (centres undefined) | -32% |
| O=c1c(-c2ccnc(N3CCCC[C@@H]3CO)n2)cnc2sccn12 | 35.2% |
| CN(C)CC(=O)N1CC2(CCN(Cc3ccccc3)C2)C1 | -2.35% |
| COC(=O)CN(C(=O)c1ccc(Cl)cn1)c1cccc(F)c1 | 33.1% |
| CN(CCc1ccccn1)c1cnn(C)c(=O)c1Br | -18.9% |
| COCc1ncc(CN2CCC(Oc3ccc(OC)cc3)CC2)cn1 | 56% |
| COc1cc(S(=O)(=O)N2CCc3cc(Br)ccc32)cc(C(=O)O)c1OC | 62.6% |
| COc1c(CNC2(c3noc(C)n3)CCC2)c(C(C)C)nn1C | -113% |
| CCOCC(=O)Nc1cc(-c2cccc(F)c2F)n[nH]1 | 10.7% |
| CC(C)CN1CCO[C@H]2CCN(c3cnccn3)CC[C@@H]21 | 16.6% |
| CC1c2ncc(Cn3cncn3)n2CCN1C(=O)c1cscn1 (centres undefined) | -6.3% |
| COc1ccccc1CN1C(=O)O[C@@H]2CN(C(C)C)C[C@@H]21 | 79.5% |
| COCCC(=O)N1CC[C@@H]2O[C@@H](C)C[C@H]2C1 | 18.8% |
| Cn1cc2c(n1)C(COCC1CC1)CN(Cc1ccccn1)C2 (centres undefined) | 12.5% |
| Cn1c(=O)n(C)c2nc(Br)c(CC(=O)c3ccccc3)n2c1=O | 37.3% |
| CN1CCCC1CCn1ccnc1-c1nc(-c2ccccc2)no1 (centres undefined) | 51.8% |
| CC(=O)c1ccc(F)cc1-c1cc(NCCO)nc2[nH]ccc12 | -110% |

| Structure (SMILES) | INHIBITION |
| --- | --- |
| Cn1cc(C2CC(=O)NC23CCN(C(=O)c2cccnc2)CC3)cn1 (centres undefined) | 33.4% |
| CCn1cnnc1CCNS(=O)(=O)N1CCCC1c1ccco1 (centres undefined) | 27.7% |
| Cc1oncc1C(=O)N1CCOCC2(CCN(c3ccccn3)C2)C1 (centres undefined) | 45.1% |
| Cc1cnc(CNc2ncc(C)c(-c3cnn(C)c3)n2)cn1 | 39.4% |
| CCSc1cc(C(=O)NC2CCN(C(=O)c3ccccc3)CC2)ccn1 | 33.4% |
| CC(C)NC(=O)N1CC[C@@H](N(C)C)[C@@H]1Cc1ccccc1 | 0.804% |
| CSC(C)C(=O)N(C)C1CCN(c2ccc(Cl)cc2)CC1 (centres undefined) | 35.5% |
| CC(C)CCN(C(=O)c1ccc(-n2ncc(C#N)c2N)cc1)C1CC1 | 19.5% |
| Cc1ccccc1-c1noc(CNc2ccc(F)cc2OCCO)n1 | 52.6% |
| Cc1cnc(N2CCC3(CC2)CCN(c2cncnc2)C3=O)nc1 | 40.8% |
| CSc1nc2ccsc2c(=O)n1CC(=O)N(C)C1CCCCC1 | 26.6% |
| O=C1NCC2(CCCN(C(=O)c3ccc4c(c3)CCCO4)CC2)O1 (centres undefined) | 38.3% |
| CCS(=O)(=O)N1CCCC2(CCCN2C(=O)c2cn(C)cn2)C1 (centres undefined) | 61.9% |
| CCNc1ncc(C(=O)N(C)CCc2nc3cc(Cl)ccc3[nH]2)cn1 | 41.5% |
| O=C1NCCN1C1CCN(Cc2coc(-c3ccc(F)cc3)n2)CC1 | 52.5% |
| Cc1cncc(Oc2ccc(CO)cc2)n1 | 44.3% |
| NC(=O)NC(=O)C(c1ccccc1)N1CCN(Cc2ccsc2)CC1 (centres undefined) | 4.52% |
| CCNc1ncc(C(=O)NCCc2csc(-c3ncccn3)n2)cn1 | 56.6% |
| Cc1nc(CN2CCOCC3(CCCN(c4cnccn4)C3)C2)cs1 (centres undefined) | 15.4% |
| NC(=O)NCC1CCCCN1Cc1nc(-c2ccco2)no1 (centres undefined) | -31.1% |
| COc1cccc(C(CO)NC(=O)NC(C)C)c1 (centres undefined) | 91.1% |
| O=C1COc2cc(C(=O)NS(=O)(=O)c3ccc(F)c(F)c3)ccc2N1 | 41.5% |
| O=c1[nH]nc2c(S(=O)(=O)N3CCN(c4ccc(F)cc4)CC3)cccn12 | 39.5% |
| Cc1cc(CNC2CCc3nc(C(C)C)nn3C2)on1 (centres undefined) | 11.3% |
| Cc1cn2cc(-c3nc4c([nH]3)CCCNC4=O)nc2s1 | -54.3% |
| Cc1nccn1C1CCCN(C(=O)COC2CCCC2)C1 (centres undefined) | 39.735% |

| Structure (SMILES) | INHIBITION |
| --- | --- |
| CCc1nc(N2CCCC(CO)(CCOC)C2)ncc1C (centres undefined) | -1.83% |
| COC(=O)c1cc(OCC2CCC2)cc(C(=O)N[C@@H]2CCCNC2)c1 | 58.4% |
| COCC(C)NC(=O)c1cncc(Br)c1 (centres undefined) | -26.4% |
| CN(C)C(=O)CCS(=O)(=O)Cc1cc(Cl)c2c(c1)OCCO2 | 54.4% |
| CCOc1cccc(C(=O)N2CCC3(CC2)[C@H](O)C[C@@H]3OC)c1 | -55.1% |
| CN(CCc1ccncc1)C(=O)c1sccc1OC(F)F | -2.97% |
| CCN(CC)c1ncnc2c1CCN(CC1CCOCC1)CC2 | 41.6% |
| COC(=O)c1ccoc1CN(C)CC(=O)NC1CCS(=O)(=O)C1 (centres undefined) | 17.9% |
| O=C(Cc1noc(C(=O)NCCO)n1)Nc1cccc(C(F)(F)F)c1 | 25.2% |
| CCn1cc(NS(=O)(=O)c2ccc(Br)s2)c(C(N)=O)n1 | 61.6% |
| Cc1c(C)n(-c2ccccn2)c2nc3c(c(N)c12)CCCC3 | 67.1% |
| Cc1cc(C)nc(N2CCC(c3cncc(-n4ccnc4)n3)CC2)n1 | 66.4% |
| CCN(C)C(C(=O)Nc1ccc2c(c1)CCC(=O)N2)c1ccccc1 (centres undefined) | 36.3% |
| CNC(=O)CCN1CCC(c2nnc(Cn3cccn3)n2C2CC2)CC1 | -0.71% |
| O=C(CC1CC1)NCc1cn2c(n1)CN(C(=O)c1cccnc1)CC2 | -5.69% |
| O=S1(=O)CCC(S(=O)(=O)c2cccc(S(=O)(=O)N3CCCC3)c2)C1 (centres undefined) | 36.3% |
| CN(Cc1ccsc1)C(=O)Nc1ccc(N2CCCC2)nc1 | 15.3% |
| COc1ccc(CCNC(=O)Cn2ncc3c2c(C)nn3C)cc1 | 28.4% |
| CN(Cc1ccco1)C(=O)NC(Cn1ccnc1)C(C)(C)C (centres undefined) | -27.8% |
| COc1ccc2nnc(C(=O)NC3CCCC3)nc2c1 | -65.8% |
| CN(Cc1cccnc1)C1CC2(CCN(c3ncc(F)cn3)CC2)C1 | 49.1% |
| CC(C)N1[C@H](Cn2cncn2)C[C@@H]2CN(Cc3ccsc3)CC[C@@H]21 | 47.5% |
| CCn1c(-c2ccccc2)nn(CC(=O)NCCc2ccc(C)o2)c1=O | -19.1% |
| COc1ccc(C(=O)N2C[C@@H](O)[C@H](NCc3cnc(C)cn3)C2)cc1 | 35.15% |
| Cc1nc(C)n(CC2CCCN2Cc2nc(-c3ccsc3)no2)n1 (centres undefined) | 46.8% |
| CN(C)C(=O)c1cncnc1-c1ccc(CNC(=O)C2CCCO2)cc1 (centres undefined) | 4.615% |

Reference: ChEMBL document CHEMBL4513216, “Probing the Open Global Health Chemical Diversity Library for Multistage-Active Starting Points for Next-Generation Antimalarials” (ACS Infect Dis, 2020)
